# Test results published in PubChem BioAssay (Tox21).
# Inconclusive results are not listed. Calls of active or inactive are those of the source. Calls come from the whole dose curve.
# Test: qHTS assay to identify small molecule agonists of the NFkB signaling pathway - cell viability counter screen (AID 1159515); note: nearly all actives have a fitted effect of over 55% in size
# Settings: NFkB-bla ME-180 viability, CellTiter-Glo luminescence, 5 h; series mostly up to 61 µM
# Excerpt: National Center for Advancing Translational Sciences [NCATS]
# NIH Chemical Genomics Center [NCGC]
# U.S. Environmental Protection Agency [EPA]
# National Institutes of Environmental Health Sciences [NIEHS]
# National Toxicology Program [NTP]
# U.S. Food and Drug Administration [FDA]
# Transcription factors and their stimulated target gene expression play pivotal roles across many cellular processes including responses to environmental stimuli. Proper regulation of associated pathways is critical to maintain cell health and function. Constitutive activation of transcription factor pathways has been implicated in tumors as it may block cellular functions such as apoptosis and lead to invasion and metastasis. One important transcription factor that stimulates gene expression in response to cytokines, UV radiation, and other stimuli is nuclear factor-kappa B (NFkB). To measure activation of the NFkB pathway, the CellSensor NFkB-bla ME-180 cell line (Life Technologies, Carlsbad, CA) that stably expresses beta-lactamase reporter gene under the regulation of a NF-kB response element was used. This assay allows measurement of the NFkB pathway activity induced by compounds in a ME-180 cell line. This system quantitates NF-kB activity using a FRET-based assay system where beta-lactamase expression disrupts FRET, allowing for fluorescent measurement of activity. This cell line has been used to screen the Tox21 10K compound library and to identify compounds that induce the NFkB pathway activity. The cytotoxicity of the Tox21 compound library against the NFkB-bla ME-180 cell line was tested in parallel by measuring cell viability using the CellTiter-Glo assay in the same wells.
# Tox21 Assay Protocol Summary:
# NFkB-bla ME-180 cells were dispensed at 2,000 cells/6 uL of assay medium per well into black wall/clear-bottom 1536-well plates using a Multidrop Combi (ThermoFisher Scientific, Waltham, MA) dispenser. After the assay plates were incubated at 37 C and 5% CO2 for an overnight, 23 nL of compounds dissolved in DMSO, positive controls or DMSO only was transferred to the assay plate by a Pintool station (Kalypsys, San Diego, CA). The assay plates were incubated at 37 C and 5% CO2 for 5 hr. One uL of LiveBLAzer B/G FRET substrate (Life Technologies) was added using a Flying Reagent Dispenser (Aurora Discovery, San Diego, CA) and the plates were incubated at room temperature for 1.5 hr. Fluorescence intensity (405 nm excitation, 460 nm and 530 nm emissions) was measured using an Envision plate reader (PerkinElmer, Shelton, CT). For cytotoxicity, 3 ul/well of CellTiter-Glo reagent was added into the assay plates using an FRD. After 30 min incubation at room temperature, the luminescence intensity was measured using a ViewLux plate reader (PerkinElmer).
row,Compound,outcome
1,CC(C)OC(=O)Nc1ccccc1,inactive
2,Clc1ccccc1Cl,inactive
3,CCC[N+](=O)[O-],inactive
4,Cc1cc(Cl)ccc1O,inactive
5,C[C@]12CC[C@H]3[C@@H](CC[C@@]45O[C@@H]4C(O)=C(C#N)C[C@]35C)[C@@H]1CC[C@@H]2O,inactive
6,CCCCCCCCCl,inactive
7,CC(C)(Cl)Cl,inactive
8,CCCCN(CC)C(=O)SCCC,inactive
9,O=[N+]([O-])c1ccc(Oc2ccc(Cl)cc2Cl)cc1,inactive
10,C=C(C)CCl,inactive
11,C#CCN(C)[C@H](C)Cc1ccccc1,inactive
12,Clc1cccc(Cl)c1Cl,inactive
13,CN(C)[C@@H]1C(=O)C(C(N)=O)=C(O)[C@@]2(O)C(=O)C3=C(O)c4c(O)cccc4[C@@](C)(O)[C@H]3C[C@@H]12,inactive
14,Clc1ccc(Cl)cc1,inactive
15,CCc1cccc(C)c1N(C(=O)CCl)C(C)COC (stereo not given),inactive
16,NCC(O)c1ccc(O)cc1 (stereo not given),inactive
17,CN(C)N=O,inactive
18,Cc1cc(-c2cc(C)c(N)c(C)c2)cc(C)c1N,inactive
19,c1cc2c3c(cccc3c1)CC2,inactive
20,O=S(=O)(c1ccc(Cl)cc1)c1cc(Cl)c(Cl)cc1Cl,inactive

row,Compound,outcome
1,COC(=O)NC(=S)Nc1ccccc1NC(=S)NC(=O)OC,inactive
2,CC(C)NC(=O)N1CC(=O)N(c2cc(Cl)cc(Cl)c2)C1=O,inactive
3,CC(Oc1ccc(Cl)cc1Cl)C(=O)O (stereo not given),inactive
4,CCCCCCCCCCCC#N,inactive
5,CCOP(OCC)OCC,inactive
6,NCCc1ccc(O)cc1,inactive
7,c1ccc2c(c1)Oc1ccccc1O2,inactive
8,C1CC2OC2CC1C1CO1 (stereo not given),inactive
9,CCNc1nc(NC(C)C)nc(SC)n1,inactive
10,CC(C)(C)C(O)(CCc1ccc(Cl)cc1)Cn1cncn1 (stereo not given),inactive
11,COC(=O)NS(=O)(=O)c1ccc(N)cc1,inactive
12,Cn1cc(-c2ccccc2)c(=O)c(-c2cccc(C(F)(F)F)c2)c1,inactive
13,COc1ccc2c3c1O[C@H]1[C@@H](O)C=C[C@H]4[C@@H](C2)N(C)CC[C@@]341,inactive
14,CN=C=S,inactive
15,Oc1ccccc1Cl,inactive
16,CCCN(CCC)c1c([N+](=O)[O-])cc(C(F)(F)F)cc1[N+](=O)[O-],inactive
17,CCC(C)(CC)c1cc(NC(=O)c2c(OC)cccc2OC)on1,inactive
18,COC(=O)c1ccccc1C(=O)OC,inactive
19,O=c1[nH]c2ccccc2c(=O)o1,inactive
20,O=S(=O)(c1ccc(O)cc1)c1ccc(O)cc1,inactive
